Test results taken from the supplement of paper PMC3545927.
Some of the results follow. How many sequences the whole screen found active is unknown.

B1: HC606 (peptide)
chain: CALLLAVFGPAGNASASA
B2: HC103 (peptide)
chain: CAVVCCVMSYAGNASASA
B3: FS-2110 (peptide)
chain: CARVWRATSSAGNASASA
B4: FS-2954 (peptide)
chain: CARIKRSAPLAGNASASA
B5: HC2559 (peptide)
chain: CASTPCSAPLAGNASASA
B6: FS-1898 (peptide)
chain: CARIKRQHSSAGNASASA
B7: FS-842 (peptide)
chain: CAPRSRARKLAGNASASA
B8: FS-3156 (peptide)
chain: CARIKRSRKLAGNASASA
B9: FS-2982 (peptide)
chain: CARKSRWAKLAGNASASA
B10: FS-2990 (peptide)
chain: CARLKRLCSSAGNASASA
B11: HC555 (peptide)
chain: CATFYGMWPLAGNASASA
B12: HC2432 (peptide)
chain: CAEREVPCHRAGNASASA
B13: HC519 (peptide)
chain: CAEYVVLLFLAGNASASA
B14: HC547 (peptide)
chain: CACFAWYLKGAGNASASA
B15: FS-2181 (peptide)
chain: CARRRRKVLAAGNASASA
B16: FS-2798 (peptide)
chain: CARRRRTAFAAGNASASA
B17: FS-2800 (peptide)
chain: CARRRRTALAAGNASASA
B18: FS-2799 (peptide)
chain: CARRRRTAILAGNASASA
B19: FS-2080 (peptide)
chain: CARRRRRTAIAGNASASA
B20: HC1131 (peptide)
chain: CAAARVTAILAGNASASA
B21: HC943 (peptide)
chain: CALTHIDAHFAGNASASA
B22: FS-246 (peptide)
chain: CAGWKRARRAAGNASASA
B23: FS-3225 (peptide)
chain: CARKTRSHTAAGNASASA
B24: FS-2040 (peptide)
chain: CARKTRSARRAGNASASA
B25: FS-82 (peptide)
chain: CARATRARRAAGNASASA
B26: HC660 (peptide)
chain: CAGLPVSARRAGNASASA
B27: HC680 (peptide)
chain: CALLGCIITSAGNASASA
B28: HC2441 (peptide)
chain: CANREVPCHRAGNASASA
B29: HC2241 (peptide)
chain: CAEVVTSTNVAGNASASA
B30: HC1178 (peptide)
chain: CAITGHVKNGAGNASASA
B31: HC1046 (peptide)
chain: CAGIQYLAGLAGNASASA
B32: FS-2424 (peptide)
chain: CARKKKVWDYAGNASASA
B33: FS-1266 (peptide)
chain: CARRHRATRKAGNASASA
B34: FS-489 (peptide)
chain: CARKTRARRAAGNASASA
B35: FS-3226 (peptide)
chain: CARKTRSTHTAGNASASA
B36: FS-2449 (peptide)
chain: CARRKKEVRKAGNASASA
B37: FS-1265 (peptide)
chain: CARRHRARRAAGNASASA
B38: FS-2920 (peptide)
chain: CARFFRYLHTAGNASASA
B39: FS-2552 (peptide)
chain: CARFDRIAHTAGNASASA
B40: FS-1653 (peptide)
chain: CARRHEKKRKAGNASASA
B41: HC621 (peptide)
chain: CAFCALARKMAGNASASA
B42: HC2122 (peptide)
chain: CAQDVVCCSMAGNASASA
B43: HC1064 (peptide)
chain: CALLFNILGGAGNASASA
B44: FS-1670 (peptide)
chain: CAERKRECQLAGNASASA
B45: FS-383 (peptide)
chain: CATAHRIKRAAGNASASA
B46: FS-650 (peptide)
chain: CAERKRIKRAAGNASASA

Target: furin, P09958
Sequence (P09958 whole entry): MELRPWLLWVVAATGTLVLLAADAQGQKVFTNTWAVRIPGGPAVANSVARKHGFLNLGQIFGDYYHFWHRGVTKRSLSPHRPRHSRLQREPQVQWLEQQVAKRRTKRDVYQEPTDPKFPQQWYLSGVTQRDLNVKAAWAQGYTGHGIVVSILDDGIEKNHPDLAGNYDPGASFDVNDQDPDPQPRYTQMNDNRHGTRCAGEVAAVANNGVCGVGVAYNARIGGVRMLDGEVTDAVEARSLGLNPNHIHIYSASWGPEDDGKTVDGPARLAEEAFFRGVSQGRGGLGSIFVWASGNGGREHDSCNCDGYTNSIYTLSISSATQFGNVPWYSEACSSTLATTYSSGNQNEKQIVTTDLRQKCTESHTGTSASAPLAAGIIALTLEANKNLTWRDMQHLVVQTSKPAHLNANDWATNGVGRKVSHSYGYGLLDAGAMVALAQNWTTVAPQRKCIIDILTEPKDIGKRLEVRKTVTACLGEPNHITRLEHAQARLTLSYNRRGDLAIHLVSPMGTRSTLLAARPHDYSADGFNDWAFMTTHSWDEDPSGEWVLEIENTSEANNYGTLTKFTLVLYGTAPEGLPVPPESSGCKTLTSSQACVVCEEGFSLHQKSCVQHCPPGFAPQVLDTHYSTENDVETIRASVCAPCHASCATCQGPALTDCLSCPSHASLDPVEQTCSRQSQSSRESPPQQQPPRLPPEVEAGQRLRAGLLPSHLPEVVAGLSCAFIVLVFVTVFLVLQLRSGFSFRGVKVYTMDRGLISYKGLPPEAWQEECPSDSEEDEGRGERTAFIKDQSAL
Test: furin cleavage Z-score vs untreated control; higher = more cleavage, active = 3.5 or more, inactive = 1 or less, 8 variable residues between constant flanks
Outline: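 The cleavage Z-score was derived for purified furin acting on 8-mer peptides held on magnetic beads and fused to a cDNA oligonucleotide. Digests lasted 7.5, 15 or 30 min at 1:10 enzyme:substrate in 50 mM HEPES pH 7.5 with CaCl2 and NaCl. Sequencing counts of released DNA, log-transformed against furin-free reactions, were lowess-adjusted and scaled by median absolute deviation.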

| Sequence | furin cleavage Z-score (7.5 min) | furin cleavage Z-score (15 min) | furin cleavage Z-score (30 min) |
| --- | --- | --- | --- |
| B1 | -1.28 (inactive) | -0.292 (inactive) | 0.343 (inactive) |
| B2 | -1.06 (inactive) | -0.0414 (inactive) | -1.47 (inactive) |
| B3 | 1.3 | 0.783 (inactive) | 0.938 (inactive) |
| B4 | 11.4 (active) | 11.4 (active) | 10.2 (active) |
| B5 | -0.781 (inactive) | 0.424 (inactive) | 0.232 (inactive) |
| B6 | 4.55 (active) | 5.06 (active) | 4.01 (active) |
| B7 | 0.0836 (inactive) | 1.96 | -0.483 (inactive) |
| B8 | 7.25 (active) | 9.58 (active) | 9.07 (active) |
| B9 | -0.417 (inactive) | 0.0632 (inactive) | 3.23 |
| B10 | 0.399 (inactive) | -0.446 (inactive) | 0.202 (inactive) |
| B11 | -1.22 (inactive) | -0.0659 (inactive) | 1.29 |
| B12 | 0.541 (inactive) | 0.603 (inactive) | 1.7 |
| B13 | -0.402 (inactive) | 0.168 (inactive) | -0.326 (inactive) |
| B14 | -1.21 (inactive) | -0.696 (inactive) | 0.991 (inactive) |
| B15 | -0.244 (inactive) | 1.09 | 1.13 |
| B16 | 5.77 (active) | 8.03 (active) | 7.17 (active) |
| B17 | 7.39 (active) | 9.46 (active) | 7.26 (active) |
| B18 | 5.32 (active) | 8.15 (active) | 8.93 (active) |
| B19 | 4.79 (active) | 6.3 (active) | 6.06 (active) |
| B20 | 0.0621 (inactive) | 1.08 | -0.5 (inactive) |
| B21 | -1.16 (inactive) | -1.18 (inactive) | -0.971 (inactive) |
| B22 | 10.7 (active) | 11 (active) | 9.68 (active) |
| B23 | 4.24 (active) | 5.12 (active) | 4.27 (active) |

| Sequence | furin cleavage Z-score (7.5 min) | furin cleavage Z-score (15 min) | furin cleavage Z-score (30 min) |
| --- | --- | --- | --- |
| B24 | 7.75 (active) | 10.4 (active) | 8.66 (active) |
| B25 | 10.6 (active) | 10.6 (active) | 7.6 (active) |
| B26 | -1.44 (inactive) | -0.486 (inactive) | -0.384 (inactive) |
| B27 | -0.345 (inactive) | -1.06 (inactive) | -1.24 (inactive) |
| B28 | 1.82 | -0.276 (inactive) | 0.432 (inactive) |
| B29 | 0.759 (inactive) | 0.285 (inactive) | 0.157 (inactive) |
| B30 | -0.0306 (inactive) | -2.29 (inactive) | -0.221 (inactive) |
| B31 | 0.778 (inactive) | 0.268 (inactive) | 0.333 (inactive) |
| B32 | 0.95 (inactive) | -1.66 (inactive) | -0.314 (inactive) |
| B33 | 7.21 (active) | 8.97 (active) | 6.15 (active) |
| B34 | 11.1 (active) | 11.3 (active) | 9.01 (active) |
| B35 | 10.5 (active) | 11.5 (active) | 7.23 (active) |
| B36 | -0.452 (inactive) | -0.724 (inactive) | 1.33 |
| B37 | 12.1 (active) | 11 (active) | 9.18 (active) |
| B38 | -0.737 (inactive) | -1.73 (inactive) | 0.025 (inactive) |
| B39 | 0.362 (inactive) | -0.331 (inactive) | 0.407 (inactive) |
| B40 | -1.27 (inactive) | -0.15 (inactive) | -1.21 (inactive) |
| B41 | 0.374 (inactive) | 0.367 (inactive) | 0.832 (inactive) |
| B42 | -0.38 (inactive) | -0.828 (inactive) | -1.79 (inactive) |
| B43 | -0.771 (inactive) | -1.63 (inactive) | -1.52 (inactive) |
| B44 | 0.036 (inactive) | 1.4 | -0.462 (inactive) |
| B45 | 9.97 (active) | 8.71 (active) | 6.96 (active) |
| B46 | 9.45 (active) | 8.85 (active) | 7.6 (active) |
